Screens from PubChem.
Hits are enriched below; roughly 7.7% of the tested compounds scored in any of these assays.
RE007 growth inh – qHTS Assay for Inhibitors of the HIV-1 protein Vpr; S. pombe RE007 Vpr strain, BacTiter-Glo ATP luminescence, 24 h; Potency, µM (top dose mostly 92.2 µM), usual class: inhibitors; 360,000 tested, 0.21% active; AID 651644, 2012; active = well fitted falling curve with a large enough effect; inconclusive = small, poorly fitted or top-dose-only effect; inactive = no such curve, though single readings can be large or run the other way; note: nearly all actives have a fitted effect of over 50% in size
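Fission yeast RE007 carrying one integrated HIV-1 vpr copy, seeded at OD 0.01 in PMG+AL medium with 23 nL pinned compound. Grown 24 h at 30 degrees; viability read by BacTiter-Glo luminescence after 5 min.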
Sm TGR block – qHTS Assay for the Inhibitors of Schistosoma Mansoni Peroxiredoxins; purified TGR, DTNB reduction, TNB absorbance 405 nm; Potency, µM (top dose mostly 114 µM), actives largely listed as inhibitors; AID 485364, 2010; 360,000 tested, 3% active; Schistosoma mansoni thioredoxin glutathione reductase (TGR), Q962Y6; note: nearly all actives have a fitted effect of over 60% in size
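TGR 20 nM + NADPH 100 uM (dispensed conc.), cpd preinc 15 min RT; start with NADPH (500 uM addition) then DTNB (15 mM addition). Kinetic TNB absorbance, 405 nm filter. Four-parameter Hill fit across titration.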
HCMV inh – qHTS Assay for inhibitors of the human cytomegalovirus (HCMV) | activity change, negative = inhibition, % at 57.5 µM | 410,000 tested, 4.5% active | HFF cells, HCMV-luciferase reporter, 72 h; hits give low values; in the data active = activity change below about -60%; inconclusive = no clear call, values can overlap the other calls; inactive = above about -39%
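Luciferase read-out from HCMV-luciferase-infected HFFs (MOI 1 PFU/cell) 72 h post infection at 37C; compounds added after 16 h cell attachment; activity normalized between buffer-only basal and Salinomycin (10uM) inhibitor controls.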
FBPA Giardia inh – qHTS Assay for Inhibitors of Fructose-1,6-bisphosphate Aldolase from Giardia Lamblia; A8B2U2; purified Giardia FBPA; Potency, µM (top dose mostly 59.6 µM), hits mostly inhibitors; 290,000 tested, 0.71% active; AID 2451, 2010; note: nearly all actives have a fitted effect of over 55% in size
Target sequence (A8B2U2 whole entry, looked up): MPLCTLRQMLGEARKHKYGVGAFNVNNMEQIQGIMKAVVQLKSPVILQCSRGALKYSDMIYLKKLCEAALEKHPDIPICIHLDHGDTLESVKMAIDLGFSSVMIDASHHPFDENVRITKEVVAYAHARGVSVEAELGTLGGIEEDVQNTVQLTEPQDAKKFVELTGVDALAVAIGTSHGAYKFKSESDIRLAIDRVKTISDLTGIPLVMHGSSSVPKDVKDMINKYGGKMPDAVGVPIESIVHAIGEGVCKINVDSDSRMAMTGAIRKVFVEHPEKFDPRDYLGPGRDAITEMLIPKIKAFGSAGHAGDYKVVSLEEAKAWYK
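40 nM FBPA preincubated 10 min at RT with compound (up to 57.5 uM final), then substrate plus GAPDH/TPI/NAD/arsenate coupling and diaphorase/resazurin added. Fluorescence read after 20 min at RT, 525/598 nm.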
FMDV inh – High Throughput Screening for Foot and Mouth Disease Virus Antivirals; FMDV antiviral cell-based qHTS; Potency, µM (highest dose often 57.9 µM), actives largely listed as inhibitors; 410,000 tested, 1.2% active; AID 1159524, 2015; calls by dose curve; tested in HEK293T cells; note: read-out not given here; nearly all actives have a fitted effect of over 45% in size
TbPYK inhibitor – qHTS of Trypanosoma Brucei Inhibitors; pyruvate kinase (Trypanosoma brucei), Q57TT1; TbPYK enzyme, Kinase-Glo Plus ATP luminescence, 45 min; Potency, µM (titrated, usually from 76.8 µM), most hits filed as inhibitors; 410,000 tested, 0.12% active; note: nearly all actives have a fitted effect of over 50% in size
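TbPYK + substrate in 50 mM TEA pH 7.2, 100 mM KCl, 10 mM MgCl2, 0.05% BSA, 0.01% Tween-20; cpd pinned; ADP 130 uM final; 45 min RT; Kinase-Glo Plus 10 min; luminescence endpoint.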
Of the large screens only hits and unclear results are named; the others gave an inactive call; ! = not active in a repeat. Unless noted, calls come from the whole dose curve; as a rule, active = well fitted curve in the direction sought with a large enough effect; inconclusive = small, poorly fitted or top-dose-only effect, or another doubt; inactive = no such curve, though single readings can be large; an effect the other way counts as inactive or inconclusive.

O=C(O)[C@@H]1[C@H]2C[C@H]3c4[nH]c5ccccc5c4CCN3C[C@@H]2CC[C@@H]1O	none (no result: FBPA Giardia inh)
Cc1c(C(=O)NCc2ccc(Cl)c(Cl)c2)sc(=O)n1Cc1ccc(C(=O)N(C)C)cc1	HCMV inh -68.6, FMDV inh inconclusive (no result: Sm TGR block, FBPA Giardia inh)
Cc1ccc(CN2CC=CCS2(=O)=O)cc1	none (no result: RE007 growth inh, Sm TGR block, FBPA Giardia inh, FMDV inh, TbPYK inhibitor)
Cc1nnsc1C(=O)NCC1Cc2cccc(-c3ncccn3)c2O1 (configuration not stated)	none (no result: RE007 growth inh, Sm TGR block, HCMV inh, FBPA Giardia inh, TbPYK inhibitor)
Cc1ccc2sc(NC(=O)c3ccc4c(c3)OCCO4)nc2c1C	none (no result: RE007 growth inh, FBPA Giardia inh)
CC(=O)c1cccc(NC(=O)CN2C(=O)c3ccccc3Sc3ncccc32)c1	FMDV inh 39.8µM (no result: RE007 growth inh, FBPA Giardia inh)
COc1cc(/C=N/NC(=O)CN2CCOCC2)ccc1OCc1ccccc1	none
CCOC(=O)/C(C#N)=C\c1cc(C)n(-c2ccccc2)c1C	HCMV inh inconclusive, FMDV inh inconclusive
COc1cccc(OC)c1C(=O)NC1C(=O)N2C1SC(C)(C)C2C(=O)O (configuration not stated)	none (no result: RE007 growth inh, Sm TGR block, HCMV inh, FMDV inh)
COc1ccccc1N1CCN(S(=O)(=O)c2ccc(-c3ccno3)cc2OC)CC1	none (no result: RE007 growth inh, FBPA Giardia inh)
Cc1cc(C(=O)C(C)OC(=O)c2ccc(NC(=O)CC#N)cc2)c(C)n1-c1ccccc1 (configuration not stated)	HCMV inh -63, FMDV inh 16µM (no result: FBPA Giardia inh)
CCOc1ccc(C(c2c(O)cc(C)n(CCOC)c2=O)N2CCN(c3ccccc3)CC2)cc1 (configuration not stated)	Sm TGR block 6.3µM (no result: RE007 growth inh, FBPA Giardia inh)
CC(=O)O[C@H]1CC(C)(C)C(=C=C/C(C)=C/C=C/C(C)=C/C=C/C=C(C)/C=C/C=C(\C)C(=O)C[C@@]23O[C@]2(C)C[C@@H](O)CC3(C)C)[C@](C)(O)C1	Sm TGR block 3.2µM (no result: HCMV inh)
Cc1ccccc1-c1nc(CS(=O)CC(=O)NCc2ccc3c(c2)OCO3)c(C)o1 (configuration not stated)	Sm TGR block inconclusive (no result: FBPA Giardia inh)
c1ccc2c(Nc3ccc4c(c3)OCCO4)c3c(nc2c1)CCC3	HCMV inh -78.8, FMDV inh inconclusive (no result: Sm TGR block)
O=C1NC2c3c(Cl)sc(Cl)c3C(=O)C2O1 (configuration not stated)	FMDV inh inconclusive (no result: Sm TGR block, FBPA Giardia inh)
CCCCNC(=O)c1nc2cc(C)c(C)cc2nc1-c1cccc(C(F)(F)F)c1	HCMV inh -94 (no result: RE007 growth inh, Sm TGR block, FBPA Giardia inh, FMDV inh, TbPYK inhibitor)
O=C(C[n+]1cn(C(F)F)c2ccccc21)c1ccc(Br)cc1	Sm TGR block 4µM
CCOC(=O)N1C(=O)[C@](c2ccc(Cl)cc2)(C(C)C)N1C(=O)OCC	Sm TGR block 18µM, HCMV inh -90, FMDV inh 28µM
CC(C)=NNc1nc2c(c(=O)[nH]c(=O)n2C)n1CCc1ccccc1	HCMV inh inconclusive
Cc1nn(C(C)(C)C)c(C)c1/C=N/OC(=O)Nc1ccc(Cl)c(Cl)c1	HCMV inh -61, FMDV inh 0.32µM
COc1ccc2c3n([n+]([O-])c2c1)C(C)CN=C3c1ccc(C)cc1 (configuration not stated)	none (no result: RE007 growth inh, Sm TGR block, FBPA Giardia inh, FMDV inh, TbPYK inhibitor)
O=C(NCCc1nnc2n1CCN(Cc1c(F)cccc1F)CC2)c1ccco1	none (no result: RE007 growth inh, Sm TGR block, HCMV inh, FBPA Giardia inh, TbPYK inhibitor)
FC(F)(F)c1cccc(-c2nc3c(NCCc4ccccn4)nccc3[nH]2)c1	none (no result: RE007 growth inh, Sm TGR block, FBPA Giardia inh, FMDV inh, TbPYK inhibitor)
O=C(NCc1ccc(Cl)cc1)c1ccc2c(=O)n(CC3CCCO3)c(=S)[nH]c2c1 (configuration not stated)	HCMV inh inconclusive, FMDV inh 18µM
O=C1NC(=O)N(Cc2ccccc2)C(=O)/C1=C\C=C\c1ccco1	Sm TGR block 10µM, HCMV inh -98, FMDV inh 25µM
COc1cc(SC)ccc1C(=O)Nc1ncc(C)s1	HCMV inh -82.0, FMDV inh 10µM
CCc1ccc(NC(=O)CSc2nc3n[nH]c(C)c3c(=N)n2-c2ccc(C)cc2)cc1	HCMV inh -91 (no result: RE007 growth inh, FBPA Giardia inh)
Cc1ccc(CNC(=O)c2cc(Cl)cc(Cl)c2)n1C	Sm TGR block 32µM
Cn1nnc2cc(C(=O)NCc3ccco3)ccc21	Sm TGR block 39.8µM
O=C(O)c1ccccc1C(=O)N1CCN(c2cccc(Cl)c2)CC1	Sm TGR block inconclusive
O=C(Nc1nc(-c2cccs2)cs1)c1ccc(S(=O)(=O)N2CCCCC2)cc1	HCMV inh -67, FMDV inh 16µM
COc1ccc2nc(C)cc(SCC(=O)N/N=C/c3ccc(O)c(O)c3)c2c1	HCMV inh inconclusive, FMDV inh inconclusive
COC(=O)c1ccc(NC(=O)CC2C(=O)N(c3ccccc3)C(=O)N2Cc2ccco2)cc1 (configuration not stated)	Sm TGR block inconclusive (no result: RE007 growth inh, FBPA Giardia inh)
Nc1nc(Cl)cc(N2CCC(c3cc(-c4ccc(Cl)cc4Cl)n[nH]3)CC2)n1	HCMV inh -100, FMDV inh inconclusive
Cc1ccc(C)c(NC(=O)C2(C)CC3c4ccccc4C2c2ccccc23)c1 (configuration not stated)	HCMV inh -105
Cn1c(SCC(=O)N2CCN(c3cccc(Cl)c3)CC2)nnc1-c1ccncc1	HCMV inh -67, FMDV inh inconclusive
C[C@]12CCCCCC3=CC(=O)C=C[C@@]31OC(=O)CC2	none (no result: RE007 growth inh, Sm TGR block, FBPA Giardia inh, FMDV inh, TbPYK inhibitor)
CCCCCCC(O)(c1ccccc1)C(CN1CCOCC1)c1ccccc1 (configuration not stated)	HCMV inh -76.4, FMDV inh inconclusive
O=C(NCCC(NS(=O)(=O)OCC(Cl)(Cl)Cl)c1ccccc1)C(F)(F)F (configuration not stated)	none
Cc1cc(C)n(Cc2ccc(NC(=O)c3ccc(COc4ccccc4Br)cc3)cc2)n1	HCMV inh -90.4, FMDV inh 12.6µM
O=C(CN1CCOc2ccccc21)NCc1ccco1	Sm TGR block 50µM
Cc1ccc(C)c(N2CCN(S(=O)(=O)c3cc(C(=O)Nc4ccc(Oc5ccccc5)cc4)ccc3F)CC2)c1	HCMV inh -65.1 (no result: RE007 growth inh, FBPA Giardia inh)
COC[C@H]1CCCN1c1ccc2c(c1)O[C@H](COCc1ccccc1)CN([C@@H](C)c1ccccc1)S2(=O)=O	none (no result: Sm TGR block, FBPA Giardia inh)
COc1ccccc1Nc1nc(-c2ccccc2O)nc2ccccc12	HCMV inh -69.5
